This note sets out measurements from PubChem BioAssay.

Assay [1] is described as follows: ICB984 medulloblastoma cell growth inhibition, synergistic combos for chromothripsis tumors, cisplatin or BGB combos (AID 1671451; call rule not given here;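 also: cells exposed for 96 hours before readout; 0% = vehicle DMSO and 100% = killing by high DMSO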). Particulars: ICB984 medulloblastoma cells, drug combinations, stronger effect = higher value.
In assay [2] the target is ATP-dependent translocase ABCB1 (Homo sapiens) (UniProt P08183). Briefly: MDR1 (ABCB1) efflux transporter inhibition, cell-based (AID 377; in the data active = fluorescence slope change above about 50%). Particulars: MDR1-expressing cells, fluorescent substrate accumulation slope; stronger effect = higher value; concentration not given here.
Assay [3] is described as follows: circadian clock period modulators, cell-based, LOPAC library, luminescence reporter (AID 2774; call rule not given here;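 also: values are relative to mean of DMSO wells on each plate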). The conditions noted are these: circadian reporter cells, at 7 µM, actives lie on both sides.
A short description of assay [4]: polyglutamine-triggered caspase-3 activation inhibitors, cell-based (AID 1583). The conditions noted are these: polyglutamine-induced caspase-3 activation, cell assay; stronger effect = higher value;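 tested at 10 µM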.
A short description of assay [5]: suppressors of polyQ aggregation in yeast, 75Q-TubU reporter (AID 1593). Particulars: Yeast 75Q polyglutamine aggregation reporter.
A short description of assay [6]: inhibitors of mitochondrial cytochrome c release, biochemical, purified mitochondria (AID 1603).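 Also: mouse liver mitochondria challenged with calcium chloride; signal normalized to the plate average as 100%.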 The conditions noted are these: stronger effect = lower value.
Assay [7] is described as follows: inhibitors of polyQ protein aggregation (AID 1604). Particulars: polyglutamine-induced protein aggregation inhibition assay; stronger effect = higher value; tested at 2.5 µM.
A short description of assay [8]: enhancers of glutamate uptake in motor neurons, MN-1 cell line (AID 1612).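 Also: tested at 1 µM final; 0% = mean of DMSO vehicle wells on each plate; positive means more glutamate uptake than control and negative means less.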 Particulars: MN-1 motor neuron cells, stronger effect = higher value.
The next assay relates to F380Y. Briefly: modulators of BK channel variants, profiling panel, selectivity assay, cell-based, U2OS BacMam, thallium flux, beta subunits (AID 1259406).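 Also: initial slope of Thallos dye fluorescence rise after thallium is added; log ratio against the mean of 0.3% DMSO vehicle wells on the same plate.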 Particulars: at 30 µM.
In a further assay the test system is F380Y/beta2Delta. Described as above. Particulars: at 30 µM.
Assay [9] addresses Calcium-activated potassium channel subunit alpha-1 (Homo sapiens) + Leucine-rich repeat-containing protein 26 (Homo sapiens) (UniProt Q12791+Q2I0M4). The description is as above. Particulars: F380Y/Slo1WT/gamma1, at 30 µM.
The next assay concerns R275C. The description is as above. The conditions noted are these: at 30 µM.
The next assay concerns R275C/beta1. The assay is described as above. Particulars: at 30 µM.
The subject of a further assay is R275C/beta2Delta. The assay is described as above. Particulars: at 30 µM.
A short description of assay [10]: Cy5 fluorescence interference with SSB-bound oligo, artefact control for HCV NS3 helicase inhibitor project, biochemical, NIH Clinical Collection, E. coli SSB (AID 743268; call rule not given here).
Assay [11] relates to Hepatitis C virus NS3 helicase. The assay is described as follows: HCV NS3 helicase inhibitors, primary screen, biochemical, fluorescence polarization, NIH Clinical Collection (AID 743270; call rule not given here). The conditions noted are these: NS3 helicase binding to Cy5-dT15 DNA, stronger effect = higher value, concentration not given here.
Assay [12] deals with Single-stranded DNA-binding protein (Escherichia coli (strain K12)) (UniProt P0AGE0). The assay is described as follows: E. coli SSB displacement from DNA, counter-screen for HCV NS3 helicase inhibitor project, biochemical, fluorescence polarization, NIH Clinical Collection (AID 743271; in the data active = inhibition above about 28%). Particulars: stronger effect = higher value, concentration not given here. For orientation: A counterscreen serves to expose hits that act by an unwanted route or on another target.

Assay [13] in a line: fluorescence interference in NS3h assay format, artefact control for HCV NS3 helicase inhibitor project, biochemical, NIH Clinical Collection (AID 743272; call rule not given here;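 also: HCV NS3 helicase with a Cy5 labelled single stranded DNA probe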). The conditions noted are these: fluorescence interference counterscreen, stronger effect = lower value.
The subject of assay [14] is Neuropilin-2 / VEGF-C interaction (human). Briefly: inhibitors of NRP2–VEGF-C binding, biochemical, microplate binding format, z-score (AID 743281; call rule not given here). Particulars: microplate NRP2/VEGF-C binding assay; stronger effect = lower value.
Assay [15] in a line: modulation of C. elegans fzo-1 (AID 1259413; call rule not given here;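 also: fzo-1 mutant C. elegans worms in liquid wells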). Particulars: C. elegans fzo-1 modulator screen, mean read-out; stronger effect = higher value.

Results filed as inconclusive are left out. The source made the active and inactive calls.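 The calls were made as follows, unless noted: active = thallium flux through the channel raised or lowered by more than 3 SD from vehicle-only wells, actives on both sides; inactive = the rest.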

Chain of Calcium-activated potassium channel subunit alpha-1 (Homo sapiens) + Leucine-rich repeat-containing protein 26 (Homo sapiens) (Q2I0M4 whole entry, looked up, one chain of several): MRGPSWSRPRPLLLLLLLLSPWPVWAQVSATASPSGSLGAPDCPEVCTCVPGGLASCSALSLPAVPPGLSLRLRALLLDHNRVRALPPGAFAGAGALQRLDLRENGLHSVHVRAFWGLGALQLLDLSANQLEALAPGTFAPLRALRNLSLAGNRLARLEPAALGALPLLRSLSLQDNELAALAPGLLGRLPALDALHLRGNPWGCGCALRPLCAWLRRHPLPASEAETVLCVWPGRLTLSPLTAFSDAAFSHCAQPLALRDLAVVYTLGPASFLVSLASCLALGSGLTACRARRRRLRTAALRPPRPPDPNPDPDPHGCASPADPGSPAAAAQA
Chain of ATP-dependent translocase ABCB1 (Homo sapiens) (P08183 whole entry, looked up): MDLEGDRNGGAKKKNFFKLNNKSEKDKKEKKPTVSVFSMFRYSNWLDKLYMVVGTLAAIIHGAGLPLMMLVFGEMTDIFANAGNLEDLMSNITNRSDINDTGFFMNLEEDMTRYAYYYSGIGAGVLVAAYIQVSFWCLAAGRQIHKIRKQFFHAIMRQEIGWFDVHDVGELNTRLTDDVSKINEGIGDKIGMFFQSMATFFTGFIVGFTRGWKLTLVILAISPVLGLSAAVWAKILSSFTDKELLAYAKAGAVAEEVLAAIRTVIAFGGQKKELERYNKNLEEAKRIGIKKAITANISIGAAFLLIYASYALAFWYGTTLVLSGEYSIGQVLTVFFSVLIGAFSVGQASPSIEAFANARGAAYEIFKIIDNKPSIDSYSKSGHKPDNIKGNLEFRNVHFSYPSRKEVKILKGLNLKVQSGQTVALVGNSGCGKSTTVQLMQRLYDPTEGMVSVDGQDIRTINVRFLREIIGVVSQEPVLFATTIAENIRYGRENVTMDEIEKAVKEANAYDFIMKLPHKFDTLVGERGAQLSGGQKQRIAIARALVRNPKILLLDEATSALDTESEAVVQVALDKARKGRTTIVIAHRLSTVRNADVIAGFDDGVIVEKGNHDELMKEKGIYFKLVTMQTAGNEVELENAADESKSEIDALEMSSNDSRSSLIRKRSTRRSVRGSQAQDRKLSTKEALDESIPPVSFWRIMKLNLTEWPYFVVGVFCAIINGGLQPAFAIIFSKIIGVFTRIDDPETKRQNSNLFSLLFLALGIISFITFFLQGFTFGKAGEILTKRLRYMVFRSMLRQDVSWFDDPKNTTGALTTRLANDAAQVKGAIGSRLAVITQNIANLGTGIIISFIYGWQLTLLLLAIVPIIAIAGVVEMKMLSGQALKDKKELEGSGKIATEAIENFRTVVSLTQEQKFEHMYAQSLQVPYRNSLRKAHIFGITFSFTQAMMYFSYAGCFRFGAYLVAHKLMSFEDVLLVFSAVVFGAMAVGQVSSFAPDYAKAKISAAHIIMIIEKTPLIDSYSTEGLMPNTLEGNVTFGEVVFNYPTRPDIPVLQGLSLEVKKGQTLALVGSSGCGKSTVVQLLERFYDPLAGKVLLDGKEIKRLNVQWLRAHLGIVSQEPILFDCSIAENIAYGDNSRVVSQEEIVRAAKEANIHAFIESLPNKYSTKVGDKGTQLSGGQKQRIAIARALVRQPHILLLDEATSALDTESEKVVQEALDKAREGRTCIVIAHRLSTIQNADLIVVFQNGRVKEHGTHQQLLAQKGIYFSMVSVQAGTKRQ

One may read the inhibition as the relative decrease from the control value, in per cent. `Cn1c(CCCC(=O)O)nc2cc(N(CCCl)CCCl)ccc21`: the inhibition in [1] (BGB IC20 combo, at 0.005 µM) is 6.09%; in [1] (BGB IC40 combo, at 0.005 µM) it was -55.7%; in [1] (BGB IC40 combo, at 0.05 µM) it was -19.6%; in assay [1] (at 0.5 µM), -15.5% (inactive); in [1] (cisplatin combo, at 0.05 µM), -19.6%; in assay [1] (cisplatin combo, at 0.5 µM), -24.4%. The inhibition in assay [1] (cisplatin combo, at 5 µM) was -46.7%; in assay [1] (measured here: 5 uM single agent, at 5 µM), -9.28%.
As to `OC(c1ccccc1)(c1ccccc1)C1CCNCC1`, the fluorescence slope change in [2] is 93.1% (active).
Still for that read-out and setting: next, `O=C(CCCN1CCC(n2c(=O)[nH]c3ccccc32)CC1)c1ccc(F)cc1`: 57.5% (active); `COc1ccc2c(c1OC)CN1CCc3cc4c(cc3C1C2)OCO4` (stereo not given): 24.8% (inactive).
Turning to `C[C@]12CCC(=O)C=C1CC[C@@H]1[C@@H]2CC[C@]2(C)C(=O)CC[C@@H]12`, the period change in [3] was 0.09 h (inactive).
Same read-out and setting: next, `Clc1cccc(N2CCNCC2)c1`: 0.065 h (inactive).
In the case of `CN1C[C@H](CNC(=O)OCc2ccccc2)C[C@@H]2c3cccc4c3c(cn4C)C[C@H]21`, in [2], the fluorescence slope change is 18.1% (inactive). In assay [3], the period change was 0.135 h (inactive).
For the compound `CN(C)C(=S)SSC(=S)N(C)C`, the inhibition in assay [4] stood at 37.5%. In addition, the score in [5] came to 0.02. For the same compound, the cytochrome c release ratio in assay [6] stood at 3.47. Besides, the inhibition of aggregation in assay [7] was -16.7%. Further, in [8], the glutamate uptake change came to 7.76%.
For the compound `COc1ccc2c(c1OC)C(=O)O[C@H]2[C@@H]1c2cc3c(cc2CCN1C)OCO3`, the period change in assay [3] was -0.14 h (inactive).
`O=C1CC[C@@]2(O)[C@H]3Cc4ccc(O)c5c4[C@@]2(CCN3CC2CC2)[C@H]1O5`: the fluorescence slope change in assay [2] was 79.9% (active). Moreover, the log fold change Tl+ flux in the assay with F380Y was 0.00675 (inactive); in the assay on F380Y/beta2Delta, 0.00968 (inactive); in assay [9], -0.0199 (inactive); in the assay on R275C, -0.0442 (inactive); in the assay on R275C/beta1, 0.0294 (inactive); in the assay on R275C/beta2Delta it was -0.0407 (inactive).
Consider `FC(F)(F)c1cccc(N2CCNCC2)c1`, for which the results for the inhibition in assay [4], in [11] and in assay [12] were 28.1%, -2.77% (inactive) and -3.95% (inactive), respectively. Further, the score in assay [5] amounted to 1.15. In addition, the cytochrome c release ratio in assay [6] came out at 0.84. Further, the inhibition of aggregation in [7] came to 50%. Also, the glutamate uptake change in assay [8] stood at 0.29%. Besides, the fluorescence ratio in [10] is 1.01 (inactive); in assay [13] it was 0.93 (inactive). Besides, in [14], the z-score was -0.497 (inactive). In addition, the mean signal in [15] is 282 (inactive). In addition, the log fold change Tl+ flux in the assay on F380Y is -0.0132 (inactive); with F380Y/beta2Delta, 0.0279 (inactive); in assay [9] it was -0.00699 (inactive); in the assay with R275C it was 0.0139 (inactive); with R275C/beta1, 0.0717 (inactive); in the assay on R275C/beta2Delta, 0.00655 (inactive).
In the case of `O=c1ccc2cc(O[C@@H]3O[C@H](CO)[C@@H](O)[C@H](O)[C@H]3O)c(O)cc2o1`, the inhibition in assay [4] was -24.4%. Moreover, the score in assay [5] amounted to 1.12. Moreover, the cytochrome c release ratio in assay [6] worked out at 0.85. The inhibition of aggregation in assay [7] stood at 54.9%. Moreover, in assay [8], the glutamate uptake change was found to be 18.9%.
Take `Clc1ccc(COC(Cn2ccnc2)c2ccc(Cl)cc2Cl)c(Cl)c1` (stereo not given): the inhibition in assay [4] was 16.3%; in assay [11] it was 6.82% (inactive); in [12], 4.86% (inactive). In addition, in assay [5], the score is -0.06. The cytochrome c release ratio in assay [6] turned out to be 0.32. Also, the inhibition of aggregation in assay [7] is 80.3%. Moreover, in assay [8], the glutamate uptake change is 5.65%. Besides, the fluorescence ratio was 0.96 (inactive) in assay [10] and 0.93 (inactive) in assay [13]. Also, the mean signal in assay [15] is 182 (inactive). Moreover, the log fold change Tl+ flux in the assay with F380Y is -0.0473 (inactive); in the assay with F380Y/beta2Delta, -0.0262 (inactive); in [9], 0.0222 (inactive); in the assay on R275C, -0.0411 (inactive); in the assay with R275C/beta1 it was 0.0424 (inactive); with R275C/beta2Delta, -0.0245 (inactive).
On to `Cc1nccc2c1[nH]c1ccccc12`, for which, in assay [3], the period change is 0.11 h (inactive).
Take `COc1ccc2[nH]cc(CCN)c2c1`: the period change in [3] was -0.125 h (inactive). Also, the fluorescence ratio in assay [10] was 0.98 (inactive); in assay [13], 0.97 (inactive). The inhibition in assay [11] was -1.09% (inactive); in assay [12], 3.54% (inactive). The z-score in assay [14] is 0.413 (inactive). In addition, the mean signal in assay [15] is 258 (inactive). In addition, the log fold change Tl+ flux in the assay with F380Y was 0.0218 (inactive); in the assay with F380Y/beta2Delta it was -0.052 (inactive); in assay [9] it was -0.0293 (inactive); in the assay on R275C it was -0.061 (inactive); in the assay on R275C/beta1, -0.0101 (inactive); in the assay with R275C/beta2Delta, -0.00391 (inactive).
